Results from paper PMC7862700, “An all-to-all approach to the identification of sequence-specific readers for epigenetic DNA modifications on cytosine”.

Columns and labels:
Assay in all cases: DAPPL (digital affinity profiling via proximity ligation, sequencing); 10 mM Tris-HCl pH 7.5, 50 mM NaCl, 1 mM DTT, 4% glycerol, room temperature, 30 min; GST-TFs on glutathione beads, 16-mer random dsDNA library, 0.1% formaldehyde crosslink after washing; high values mean tight binding
Details in all cases: protein: recombinant; tags: N-terminal GST; dsDNA, one strand shown
[1] = molecular target: T1, ELK1 (Homo sapiens, UniProt P19419 1-428)
T1 sequence: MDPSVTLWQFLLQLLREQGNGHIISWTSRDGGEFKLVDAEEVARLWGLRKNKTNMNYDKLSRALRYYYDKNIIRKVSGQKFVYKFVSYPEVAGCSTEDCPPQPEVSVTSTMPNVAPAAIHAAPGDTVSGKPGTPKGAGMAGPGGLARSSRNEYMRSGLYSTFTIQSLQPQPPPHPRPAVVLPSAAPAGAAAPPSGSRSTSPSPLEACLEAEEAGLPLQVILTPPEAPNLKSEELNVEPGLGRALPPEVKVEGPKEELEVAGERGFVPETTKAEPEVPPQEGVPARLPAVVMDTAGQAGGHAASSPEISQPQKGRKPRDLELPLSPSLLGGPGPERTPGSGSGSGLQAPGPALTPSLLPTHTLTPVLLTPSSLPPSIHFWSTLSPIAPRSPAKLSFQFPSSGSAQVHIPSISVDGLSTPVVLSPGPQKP
Procedure, shortened: (§1)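 GST fusions of human transcription factors were expressed in yeast and captured with glutathione beads. Once given DNA barcodes and pooled alongside a tag-only sample, they were incubated for 30 min at room temperature with 200 nmole of a random double-stranded 16-mer DNA library in Tris/NaCl/DTT/glycerol buffer, then washed, crosslinked (0.1% formaldehyde), proximity-ligated, PCR-amplified and sequenced on an Illumina NextSeq500. The binding signal of each hexamer is its read frequency for a factor divided by its frequency for the tag-only sample.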

[2] = molecular target: T2, GABPA (Homo sapiens, UniProt Q06546 1-454)
T2 sequence: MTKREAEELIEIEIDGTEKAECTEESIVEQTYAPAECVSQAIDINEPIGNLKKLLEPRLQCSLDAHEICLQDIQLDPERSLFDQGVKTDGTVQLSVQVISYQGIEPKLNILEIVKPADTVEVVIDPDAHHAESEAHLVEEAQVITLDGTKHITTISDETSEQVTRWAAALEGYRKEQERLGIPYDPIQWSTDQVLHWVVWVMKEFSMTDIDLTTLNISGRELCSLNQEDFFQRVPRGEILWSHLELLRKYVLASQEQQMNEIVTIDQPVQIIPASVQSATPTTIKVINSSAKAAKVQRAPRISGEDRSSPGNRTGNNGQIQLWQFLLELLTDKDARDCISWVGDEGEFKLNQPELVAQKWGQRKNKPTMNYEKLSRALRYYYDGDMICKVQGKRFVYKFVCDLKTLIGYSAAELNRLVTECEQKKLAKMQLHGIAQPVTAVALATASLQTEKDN
Procedure, shortened: as §1

[3] = molecular target: T3, ERG (Homo sapiens, UniProt P11308 1-479)
T3 sequence: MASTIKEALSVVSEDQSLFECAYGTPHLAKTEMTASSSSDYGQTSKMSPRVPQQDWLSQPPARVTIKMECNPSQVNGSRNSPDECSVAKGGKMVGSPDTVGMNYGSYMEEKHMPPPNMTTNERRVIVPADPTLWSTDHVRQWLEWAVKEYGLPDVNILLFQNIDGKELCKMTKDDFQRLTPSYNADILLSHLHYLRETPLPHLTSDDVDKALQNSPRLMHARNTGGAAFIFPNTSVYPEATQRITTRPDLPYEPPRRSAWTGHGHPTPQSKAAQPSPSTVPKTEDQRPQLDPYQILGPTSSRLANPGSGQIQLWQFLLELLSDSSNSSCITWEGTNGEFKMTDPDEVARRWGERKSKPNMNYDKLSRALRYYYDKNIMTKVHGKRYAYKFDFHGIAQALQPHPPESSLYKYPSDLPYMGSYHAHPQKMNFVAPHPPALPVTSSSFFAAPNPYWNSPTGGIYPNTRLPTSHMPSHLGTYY
Procedure, shortened: as §1

[4] = molecular target: ELF1 (Homo sapiens, UniProt P32519 1-619)
Procedure, shortened: as §1

[5] = molecular target: T4, EHF (Homo sapiens, UniProt Q9NZC4 1-300)
T4 sequence: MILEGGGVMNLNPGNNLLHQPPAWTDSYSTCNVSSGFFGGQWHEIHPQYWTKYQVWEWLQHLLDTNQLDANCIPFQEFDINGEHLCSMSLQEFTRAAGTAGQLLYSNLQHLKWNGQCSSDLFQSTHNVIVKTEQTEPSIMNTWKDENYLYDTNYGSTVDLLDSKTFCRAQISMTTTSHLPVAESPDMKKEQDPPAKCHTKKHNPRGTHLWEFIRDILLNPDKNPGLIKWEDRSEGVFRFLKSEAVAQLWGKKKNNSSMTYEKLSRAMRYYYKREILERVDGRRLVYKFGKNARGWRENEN
Procedure, shortened: as §1

[6] = molecular target: SPIB (Homo sapiens, UniProt Q01892 1-262)
Procedure, shortened: as §1

[7] = molecular target: T5, ELK3 (Homo sapiens, UniProt P41970 1-407)
T5 sequence: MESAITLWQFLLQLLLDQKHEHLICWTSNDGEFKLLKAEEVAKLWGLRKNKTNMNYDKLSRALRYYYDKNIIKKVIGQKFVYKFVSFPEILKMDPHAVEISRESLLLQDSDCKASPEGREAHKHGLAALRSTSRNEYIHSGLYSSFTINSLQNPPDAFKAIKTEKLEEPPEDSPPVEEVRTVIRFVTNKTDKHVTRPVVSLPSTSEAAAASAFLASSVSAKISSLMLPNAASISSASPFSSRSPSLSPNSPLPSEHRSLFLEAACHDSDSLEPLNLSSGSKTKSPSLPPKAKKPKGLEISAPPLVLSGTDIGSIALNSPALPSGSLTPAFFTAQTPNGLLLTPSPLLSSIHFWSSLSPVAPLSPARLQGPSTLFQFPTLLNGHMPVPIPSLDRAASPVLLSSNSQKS
Procedure, shortened: as §1

[8] = molecular target: ETV5 (Homo sapiens, UniProt P41161 1-510)
Procedure, shortened: as §1

[9] = molecular target: ELF4 (Homo sapiens, UniProt Q99607 1-663)
Procedure, shortened: as §1

[10] = molecular target: T6, ELF3 (Homo sapiens, UniProt P78545 1-371)
T6 sequence: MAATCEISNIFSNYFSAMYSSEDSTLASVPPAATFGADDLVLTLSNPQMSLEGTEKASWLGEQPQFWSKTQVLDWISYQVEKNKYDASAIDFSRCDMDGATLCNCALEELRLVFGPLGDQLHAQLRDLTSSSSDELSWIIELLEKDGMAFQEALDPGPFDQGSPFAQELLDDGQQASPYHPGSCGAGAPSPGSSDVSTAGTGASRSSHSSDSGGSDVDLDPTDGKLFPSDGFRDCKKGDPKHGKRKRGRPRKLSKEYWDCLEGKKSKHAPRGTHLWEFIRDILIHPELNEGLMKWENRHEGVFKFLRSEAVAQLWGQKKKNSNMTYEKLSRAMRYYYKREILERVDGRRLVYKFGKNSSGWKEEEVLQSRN
Procedure, shortened: as §1

[11] = molecular target: ETV1 (Homo sapiens, UniProt P50549 1-477)
Procedure, shortened: as §1

[12] = molecular target: T7, ERF (Homo sapiens, UniProt P50548 1-548)
T7 sequence: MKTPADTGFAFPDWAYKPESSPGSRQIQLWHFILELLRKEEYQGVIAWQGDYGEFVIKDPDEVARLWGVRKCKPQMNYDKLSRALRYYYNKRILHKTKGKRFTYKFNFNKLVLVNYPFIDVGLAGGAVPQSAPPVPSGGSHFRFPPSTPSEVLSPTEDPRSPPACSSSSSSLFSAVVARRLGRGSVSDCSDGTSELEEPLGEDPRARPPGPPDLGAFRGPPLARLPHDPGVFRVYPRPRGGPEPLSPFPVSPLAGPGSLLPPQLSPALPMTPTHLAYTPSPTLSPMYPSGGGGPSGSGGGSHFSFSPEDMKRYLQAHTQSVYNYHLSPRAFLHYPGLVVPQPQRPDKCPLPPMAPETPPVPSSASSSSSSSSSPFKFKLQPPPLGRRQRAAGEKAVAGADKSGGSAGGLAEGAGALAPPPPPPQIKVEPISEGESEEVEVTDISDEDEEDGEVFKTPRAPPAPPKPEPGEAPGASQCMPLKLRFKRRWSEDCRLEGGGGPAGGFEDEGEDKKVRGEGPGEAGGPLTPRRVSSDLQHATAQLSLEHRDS
Procedure, shortened: as §1

[13] = molecular target: T8, ETV3L (Homo sapiens, UniProt Q6ZN32 1-361)
T8 sequence: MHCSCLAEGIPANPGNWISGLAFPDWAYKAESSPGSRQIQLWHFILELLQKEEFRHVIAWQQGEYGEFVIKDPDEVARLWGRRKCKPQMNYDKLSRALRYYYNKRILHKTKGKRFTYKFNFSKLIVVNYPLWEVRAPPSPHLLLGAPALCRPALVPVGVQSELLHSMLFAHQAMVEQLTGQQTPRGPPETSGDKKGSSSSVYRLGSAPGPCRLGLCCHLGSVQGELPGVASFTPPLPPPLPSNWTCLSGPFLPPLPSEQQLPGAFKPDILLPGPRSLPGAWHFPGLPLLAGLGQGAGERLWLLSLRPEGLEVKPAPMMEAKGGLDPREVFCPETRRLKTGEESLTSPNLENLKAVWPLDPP
Procedure, shortened: as §1

[14] = molecular target: T9, ETS2 (Homo sapiens, UniProt P15036 1-469)
T9 sequence: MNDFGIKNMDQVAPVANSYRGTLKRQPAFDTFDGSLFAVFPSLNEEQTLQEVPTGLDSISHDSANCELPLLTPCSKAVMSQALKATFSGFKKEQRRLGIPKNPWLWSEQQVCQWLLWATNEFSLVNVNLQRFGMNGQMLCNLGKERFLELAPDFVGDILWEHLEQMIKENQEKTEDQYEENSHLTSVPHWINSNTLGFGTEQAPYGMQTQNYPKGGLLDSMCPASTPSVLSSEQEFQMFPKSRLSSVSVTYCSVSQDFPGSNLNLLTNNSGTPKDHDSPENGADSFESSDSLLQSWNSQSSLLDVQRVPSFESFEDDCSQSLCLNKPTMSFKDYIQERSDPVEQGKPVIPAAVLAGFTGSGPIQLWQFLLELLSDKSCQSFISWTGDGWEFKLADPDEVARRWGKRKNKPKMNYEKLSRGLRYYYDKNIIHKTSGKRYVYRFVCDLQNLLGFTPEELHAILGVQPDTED
Procedure, shortened: as §1

[15] = molecular target: T10, SPDEF (Homo sapiens, UniProt O95238 1-335)
T10 sequence: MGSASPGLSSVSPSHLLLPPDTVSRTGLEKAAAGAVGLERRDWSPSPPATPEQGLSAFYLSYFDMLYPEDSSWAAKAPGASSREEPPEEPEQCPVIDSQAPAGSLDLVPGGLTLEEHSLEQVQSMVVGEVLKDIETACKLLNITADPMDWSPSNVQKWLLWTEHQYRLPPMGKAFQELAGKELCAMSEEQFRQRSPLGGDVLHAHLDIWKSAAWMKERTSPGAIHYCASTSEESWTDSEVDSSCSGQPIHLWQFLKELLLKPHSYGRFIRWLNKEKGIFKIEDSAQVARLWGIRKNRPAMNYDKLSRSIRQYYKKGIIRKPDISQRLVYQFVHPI
Procedure, shortened: as §1

[16] = molecular target: T11, ETV7 (Homo sapiens, UniProt Q9Y603 1-341)
T11 sequence: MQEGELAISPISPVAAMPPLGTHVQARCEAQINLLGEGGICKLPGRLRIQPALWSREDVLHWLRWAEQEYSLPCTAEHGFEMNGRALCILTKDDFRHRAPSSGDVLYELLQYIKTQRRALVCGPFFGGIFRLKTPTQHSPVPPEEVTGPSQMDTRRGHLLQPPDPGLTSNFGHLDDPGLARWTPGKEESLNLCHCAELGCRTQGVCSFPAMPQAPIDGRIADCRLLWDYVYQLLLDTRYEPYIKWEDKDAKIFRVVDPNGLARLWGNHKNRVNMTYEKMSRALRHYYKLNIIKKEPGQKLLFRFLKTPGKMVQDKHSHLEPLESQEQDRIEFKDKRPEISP
Procedure, shortened: as §1

[17] = molecular target: T12, ETV3 (Homo sapiens, UniProt P41162-2 1-143)
T12 sequence: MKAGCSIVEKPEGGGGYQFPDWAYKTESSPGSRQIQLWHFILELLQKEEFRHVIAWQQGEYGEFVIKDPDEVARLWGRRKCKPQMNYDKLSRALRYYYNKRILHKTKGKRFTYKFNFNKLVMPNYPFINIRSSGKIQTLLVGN
Procedure, shortened: as §1

[18] = molecular target: ETV6 (Homo sapiens, UniProt P41212 1-452)
Procedure, shortened: as §1

ETV5, sequence (P41161 whole entry): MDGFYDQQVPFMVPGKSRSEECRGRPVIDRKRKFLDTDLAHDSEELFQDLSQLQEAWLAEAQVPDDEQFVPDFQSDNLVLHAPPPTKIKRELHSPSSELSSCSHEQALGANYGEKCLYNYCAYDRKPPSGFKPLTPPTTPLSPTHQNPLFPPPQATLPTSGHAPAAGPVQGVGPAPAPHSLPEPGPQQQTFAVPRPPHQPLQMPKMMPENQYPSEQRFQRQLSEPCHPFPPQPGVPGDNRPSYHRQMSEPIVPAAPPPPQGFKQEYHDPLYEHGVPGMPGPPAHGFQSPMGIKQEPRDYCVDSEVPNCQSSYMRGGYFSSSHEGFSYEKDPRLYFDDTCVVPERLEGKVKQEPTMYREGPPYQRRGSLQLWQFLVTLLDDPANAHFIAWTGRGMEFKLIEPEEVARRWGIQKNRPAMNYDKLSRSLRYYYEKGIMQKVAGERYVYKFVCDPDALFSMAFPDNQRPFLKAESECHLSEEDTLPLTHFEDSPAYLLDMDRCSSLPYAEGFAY
ETV6, sequence (P41212 whole entry): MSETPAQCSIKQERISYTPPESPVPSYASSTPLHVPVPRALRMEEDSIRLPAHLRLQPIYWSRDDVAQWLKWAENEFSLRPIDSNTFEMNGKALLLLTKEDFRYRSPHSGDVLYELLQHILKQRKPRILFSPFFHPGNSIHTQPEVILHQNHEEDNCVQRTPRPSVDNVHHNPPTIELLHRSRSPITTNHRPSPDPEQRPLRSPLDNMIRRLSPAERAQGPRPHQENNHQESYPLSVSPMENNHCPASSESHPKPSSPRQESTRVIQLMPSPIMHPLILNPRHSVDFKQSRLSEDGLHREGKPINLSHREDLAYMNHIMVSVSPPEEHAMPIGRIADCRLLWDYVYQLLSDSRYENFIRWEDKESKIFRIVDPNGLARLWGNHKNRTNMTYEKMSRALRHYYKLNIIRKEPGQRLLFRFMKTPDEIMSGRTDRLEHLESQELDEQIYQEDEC
ELF4, sequence (Q99607 whole entry): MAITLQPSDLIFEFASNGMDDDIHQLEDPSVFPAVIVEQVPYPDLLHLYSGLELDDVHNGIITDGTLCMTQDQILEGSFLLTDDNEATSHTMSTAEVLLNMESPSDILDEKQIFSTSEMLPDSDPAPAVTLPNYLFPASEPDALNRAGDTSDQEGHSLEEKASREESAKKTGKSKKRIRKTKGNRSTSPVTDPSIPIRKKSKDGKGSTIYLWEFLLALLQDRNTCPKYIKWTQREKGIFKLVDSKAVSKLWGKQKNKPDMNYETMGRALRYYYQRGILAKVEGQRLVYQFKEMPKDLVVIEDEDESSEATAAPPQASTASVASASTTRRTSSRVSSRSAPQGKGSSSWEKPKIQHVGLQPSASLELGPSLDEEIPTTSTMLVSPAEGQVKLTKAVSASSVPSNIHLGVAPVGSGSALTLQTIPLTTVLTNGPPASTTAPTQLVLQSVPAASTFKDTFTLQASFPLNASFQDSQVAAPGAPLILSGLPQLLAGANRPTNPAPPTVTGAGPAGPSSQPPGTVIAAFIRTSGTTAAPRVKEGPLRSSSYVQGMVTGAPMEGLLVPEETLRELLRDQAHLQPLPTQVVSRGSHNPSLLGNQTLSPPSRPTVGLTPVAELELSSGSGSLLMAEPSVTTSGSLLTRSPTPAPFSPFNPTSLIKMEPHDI
SPIB, sequence (Q01892 whole entry): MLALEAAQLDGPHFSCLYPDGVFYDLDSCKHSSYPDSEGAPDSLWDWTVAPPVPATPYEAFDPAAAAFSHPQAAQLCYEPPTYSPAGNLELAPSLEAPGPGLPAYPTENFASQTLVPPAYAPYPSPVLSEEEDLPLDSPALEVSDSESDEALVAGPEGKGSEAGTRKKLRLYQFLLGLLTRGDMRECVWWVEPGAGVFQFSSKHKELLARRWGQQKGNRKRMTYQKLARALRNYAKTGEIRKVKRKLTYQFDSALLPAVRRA
ETV1, sequence (P50549 whole entry): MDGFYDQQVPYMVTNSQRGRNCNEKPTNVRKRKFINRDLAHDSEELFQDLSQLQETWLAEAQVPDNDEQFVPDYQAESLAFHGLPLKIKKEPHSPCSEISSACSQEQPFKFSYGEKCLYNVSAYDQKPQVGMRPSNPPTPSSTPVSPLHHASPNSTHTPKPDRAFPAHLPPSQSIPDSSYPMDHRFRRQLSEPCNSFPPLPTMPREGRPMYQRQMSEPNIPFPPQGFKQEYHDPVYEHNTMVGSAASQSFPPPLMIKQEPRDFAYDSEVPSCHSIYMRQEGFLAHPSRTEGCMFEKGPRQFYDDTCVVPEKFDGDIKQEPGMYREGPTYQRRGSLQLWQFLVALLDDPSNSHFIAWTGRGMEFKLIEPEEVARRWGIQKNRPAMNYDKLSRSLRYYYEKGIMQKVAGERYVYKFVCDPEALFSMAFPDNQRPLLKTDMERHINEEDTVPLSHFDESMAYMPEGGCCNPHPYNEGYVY
ELF1, sequence (P32519 whole entry): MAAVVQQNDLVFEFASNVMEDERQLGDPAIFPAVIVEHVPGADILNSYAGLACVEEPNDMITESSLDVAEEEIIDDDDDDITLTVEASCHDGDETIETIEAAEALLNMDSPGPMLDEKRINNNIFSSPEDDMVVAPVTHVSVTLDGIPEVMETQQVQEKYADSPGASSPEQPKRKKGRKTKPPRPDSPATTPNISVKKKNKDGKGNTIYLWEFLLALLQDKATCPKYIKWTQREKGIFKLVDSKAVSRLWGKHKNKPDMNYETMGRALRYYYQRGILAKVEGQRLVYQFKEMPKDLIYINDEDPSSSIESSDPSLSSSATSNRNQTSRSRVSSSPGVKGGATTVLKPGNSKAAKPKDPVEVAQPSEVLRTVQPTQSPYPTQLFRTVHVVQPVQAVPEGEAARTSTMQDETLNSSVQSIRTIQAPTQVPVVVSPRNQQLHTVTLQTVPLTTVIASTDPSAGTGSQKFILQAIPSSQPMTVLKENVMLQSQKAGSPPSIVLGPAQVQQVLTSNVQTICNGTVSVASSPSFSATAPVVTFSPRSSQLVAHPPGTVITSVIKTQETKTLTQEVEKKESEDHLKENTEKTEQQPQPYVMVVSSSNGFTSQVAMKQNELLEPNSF

**Q.** What does the source list for GACCGG?
**A.** binding signal [1]: 1.11 fold enrichment (6-mer frequency, TF over GST control); binding signal [2]: 1.02 fold enrichment (6-mer frequency, TF over GST control); binding signal [3]: 1.31 fold enrichment (6-mer frequency, TF over GST control); binding signal [4]: 1 fold enrichment (6-mer frequency, TF over GST control); binding signal [5]: 1.06 fold enrichment (6-mer frequency, TF over GST control); binding signal [6]: 1.07 fold enrichment (6-mer frequency, TF over GST control); binding signal [7]: 1.23 fold enrichment (6-mer frequency, TF over GST control); binding signal [8]: 1.12 fold enrichment (6-mer frequency, TF over GST control); binding signal [9]: 1.03 fold enrichment (6-mer frequency, TF over GST control); binding signal [10]: 1.14 fold enrichment (6-mer frequency, TF over GST control); binding signal [11]: 1.21 fold enrichment (6-mer frequency, TF over GST control); binding signal [12]: 1.06 fold enrichment (6-mer frequency, TF over GST control); binding signal [13]: 1.08 fold enrichment (6-mer frequency, TF over GST control); binding signal [14]: 1.07 fold enrichment (6-mer frequency, TF over GST control); binding signal [15]: 1.19 fold enrichment (6-mer frequency, TF over GST control); binding signal [16]: 1.06 fold enrichment (6-mer frequency, TF over GST control); binding signal [17]: 1.09 fold enrichment (6-mer frequency, TF over GST control); binding signal [18]: 1.03 fold enrichment (6-mer frequency, TF over GST control)
